Here are results for ten molecules from PubChem BioAssay (NCATS).

The nature of assay [1]: Cell Viability - SK-N-SH (AID 435; calls by dose curve;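 also: potency is read from the fitted curve at half-maximal effect; compound exposure lasted 40 h at 37 °C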). The settings on record: SK-N-SH neuroblastoma cell viability qHTS. Summed up:
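Human neuroblastoma line, 40 h exposure at 37 °C, ATP quantified via luciferase luminescence; DMSO and 100 uM tamoxifen define 0 and 100% inhibition for AC50 fitting.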

Assay [2] is described as follows: Cell Viability - H-4-II-E (AID 543). Also: % is scaled to controls: 0 for no effect and ±100 for the full control effect; nearly all actives have a fitted effect of over 35% in size. Conditions: H-4-II-E rat hepatoma viability; series mostly up to 92.2 µM. A digest of the protocol:
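Rat hepatoma H-4-II-E cells, 1500 per well, treated 40 h at 37 °C in complete medium. Cellular ATP read by CellTiter-Glo luminescence; AC50 from Hill fits of concentration-response.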

The nature of assay [3]: Cell Viability - Renal Proximal Tubule (AID 545). Also: nearly all actives have a fitted effect of over 40% in size. Conditions: renal proximal tubule cells viability; series mostly up to 91.7 µM. A digest of the protocol:
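In this qHTS format, normal rat kidney-derived proximal tubule cells in complete culture medium receive compound titrations, then sit 40 hours at 37 °C before luciferase-based ATP quantitation; potency is reported as AC50 from concentration-response curves.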

Assay [4] in a line: Cell Viability - Mesenchymal (AID 546).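 Also: cells exposed to compound for 40 hours before reading.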 Conditions: mesenchymal cells viability, qHTS; series mostly up to 91.7 µM. Summed up: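 Human kidney mesenchymal cells from normal renal glomeruli, 1000 cells/well, rested 5 hr at 37 °C, then treated 40 hr at 37 °C in complete medium. Cellular ATP read by CellTiter-Glo luminescence; AC50 from Hill-equation fits.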
Assay [5] in a line: Cellular Toxicity (caspase-3) Jurkat (AID 655).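 Also: cells exposed to compound for 16 h at 37 °C before reading.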 The settings on record: Jurkat caspase-3 activation, luminescence; caspase-3 activation: at 92.2 µM (top of the series), DMSO = 0%, tamoxifen = 100%. A digest of the protocol: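 qHTS in human Jurkat T-cell leukemia line: 16 hr compound treatment at 37 °C, caspase-3/7 activity measured by Caspase-Glo luminescence. AC50 derived from Hill equation.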

Assay [6] is described as follows: Cell Viability - LYMP2-004 (AID 966).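 Also: plate controls were DMSO only for no effect and tetraoctylammonium bromide control for full effect; nearly all actives have a fitted effect of over 65% in size.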 Conditions: LYMP2-004 lymphoblastoid cell viability, qHTS; series mostly up to 92.2 µM. A digest of the protocol:
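Lymphoblastoid LYMP2-004 cells, 2500 per well, were preincubated for 5 hr and then treated with compound for 24 h at 37 C in complete medium. Viability was read as cellular ATP by CellTiter-Glo luminescence, and AC50 values were taken from Hill fits to concentration-response data.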

Assay [7] can be described thus: Cell Viability - LYMP2-011 (AID 969).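 Also: 0% = DMSO only and full inhibition = 92 µM tetraoctylammonium bromide; nearly all actives have a fitted effect of over 60% in size.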 Conditions: LYMP2-011 lymphoblastoid cells viability; series mostly up to 92.2 µM. A digest of the protocol:
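2500 cells/well in complete medium, compound-treated 24 h at 37 C. Viability read as intracellular ATP by CellTiter-Glo luminescence after 30 min at room temperature. AC50 from Hill fits of qHTS concentration-response data.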

A short description of assay [8]: Cell Viability - LYMP2-008 (AID 980). Also: % is scaled to controls: 0 for no effect and ±100 for the full control effect; nearly all actives have a fitted effect of over 60% in size. Conditions: LYMP2-008 lymphoblastoid cell viability, qHTS; series mostly up to 92.2 µM. A digest of the protocol:
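LYMP2-008 lymphoblastoid cells (2500/well) plated 5 h, then treated 24 h at 37 C in complete medium. Viability read as intracellular ATP by CellTiter-Glo luminescence after 30 min at room temperature; AC50 from Hill fits.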

Assay [9] in a line: Cell Viability - LYMP2-012 (AID 982).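 Also: cellular ATP by luciferase luminescence where a drop means cytotoxicity; cells exposed to compound for one day before reading; 0% = DMSO only and full loss = 92 µM tetraoctylammonium bromide; nearly all actives have a fitted effect of over 55% in size.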 The settings on record: LYMP2-012 lymphoblastoid cell viability qHTS; series mostly up to 92.2 µM.
Assay [10] in a line: Cell Viability - LYMP2-020 (AID 986).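 Also: plate controls were DMSO only for no effect and tetraoctylammonium bromide at 92 µM for full effect; nearly all actives have a fitted effect of over 55% in size.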 The settings on record: series mostly up to 92.2 µM. A digest of the protocol: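 Human lymphoblastoid LYMP2-020 cells (2500/well) preincubated 5 h at 37 C, then treated 24 h at 37 C. Viability measured as intracellular ATP by CellTiter-Glo luminescence after 30 min at room temperature; AC50 from Hill fits.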
In assay [11] the target is Glucocorticoid receptor (Homo sapiens) (UniProt P04150). Nature of the assay: qHTS assay for small molecule agonists of glucocorticoid receptor signaling (AID 588532; active = well fitted curve in the direction sought with a large enough effect in the signal ratio, with a control signal flat; the % refers to the signal ratio;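 also: 100% = dexamethasone at 0.1 µM and 0% = DMSO only wells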). The settings on record: HeLa MMTV-bla, beta-lactamase ratio, agonist, 18 h; stronger effect = higher value; percent of dexamethasone control, DMSO zero. Summed up:
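Cells were plated and rested 3-5 h at 37 C, compounds were added in titration and incubated 18 h, then CCF4 substrate was loaded for 2 h at RT before reading blue/green fluorescence. EC50 came from Hill-equation fitting.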

Assay [12] addresses Vitamin D3 receptor (Homo sapiens) (UniProt P11473). Nature of the assay: qHTS assay for small molecule antagonists of vitamin D receptor signaling (AID 588541; calls by dose curve;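 also: receptor activated by calcitriol during compound treatment; % is scaled to controls: 0 for no effect and ±100 for the full control effect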). The settings on record: HEK293T VDR-UAS-bla, beta-lactamase ratio, antagonist mode; series mostly up to 76.7 µM. A digest of the protocol:
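VDR-UAS-bla HEK293T cells in 2% charcoal-stripped FBS were stimulated with 1-alpha,25-dihydroxyvitamin D3 (3 nM final) plus compound for 16 h at 37 C. The beta-lactamase CCF4 readout was normalized to 50 nM agonist and DMSO, and Hill fits gave IC50.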

Assay [13] is described as follows: qHTS assay for small molecule activators of the nuclear factor-kappa B (NF-kB) signaling pathway (AID 651749; active = well fitted activation curve with a large enough effect in the signal ratio; the % refers to the signal ratio; also: % of control where 0% means no effect). The settings on record: NF-kB-bla ME-180 cells, beta-lactamase FRET ratio, 16 h; stronger effect = higher value. Summed up: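 NF-kB-bla ME-180 cells carrying a beta-lactamase reporter under an NF-kB response element, 2,000 cells/well, exposed to compound for 16 hr at 37C; FRET-based beta-lactamase fluorescence read-out of pathway activation.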

A short description of assay [14]: qHTS assay for small molecule disruptors of the mitochondrial membrane potential - 5 hr assay (AID 651755; calls by dose curve; also: nearly all actives have a fitted effect of over 40% in size; also: potency is read from the fitted curve at half-maximal effect). Conditions: JC-1-type ratio dye; series mostly up to 92.2 µM. A digest of the protocol: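 HepG2 cells (2,000/well), attached overnight, exposed to compound 5 hr at 37C, then Mito-MPS dye 30 min. Fluorescence read for monomers (490/535 nm) and aggregates (540/590 nm).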

A short description of assay [15]: Cell Viability - LYMP2-001 (AID 921). Also: nearly all actives have a fitted effect of over 70% in size. Also: potency is read from the fitted curve at half-maximal effect. The settings on record: LYMP2-001 lymphoblastoid cell viability; series mostly up to 92.2 µM. A digest of the protocol: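 A lymphoblastoid cell line of human origin was treated with library compounds across a concentration series for 24 hours, and viable cell number was estimated from ATP-driven luciferase light output. Hill modeling gave AC50.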

Assay [16] is described as follows: Cell Viability - LYMP1-003 - Assay at 40 hr (AID 964). Also: % is scaled to controls: 0 for no effect and ±100 for the full control effect; nearly all actives have a fitted effect of over 60% in size. Conditions: LYMP1-003 lymphoblastoid viability; series mostly up to 92.2 µM. A digest of the protocol:
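LYMP1-003 human lymphoblastoid cells, 2500/well, preincubated 5 h at 37 C, then treated with compound for 40 h at 37 C. Intracellular ATP read by CellTiter-Glo luminescence after 30 min at room temperature; AC50 from Hill-equation fits.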

Assay [17] in a line: Cell Viability - LYMP2-009 (AID 968).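 Also: 0% = DMSO alone and the full-kill end = tetraoctylammonium bromide at 92 µM; nearly all actives have a fitted effect of over 55% in size.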 Conditions: LYMP2-009 lymphoblastoid cell viability; series mostly up to 92.2 µM.
The target in assay [18] is Peroxisome proliferator-activated receptor gamma (Homo sapiens) (UniProt P37231). Nature of the assay: qHTS assay for small molecule agonists of peroxisome proliferator-activated receptor gamma signaling (AID 588536; active = well fitted curve in the direction sought with a large enough effect in the signal ratio, with a control signal flat, not every such curve was filed as active; the % refers to the signal ratio;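 also: 0% = DMSO basal wells and 100% = rosiglitazone at 2 µM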). The settings on record: HEK293 PPARg-UAS-bla, beta-lactamase ratio, 16 h, percent of rosiglitazone response, DMSO as zero; series mostly up to 76.7 µM. A digest of the protocol: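 PPAR-gamma-UAS-bla HEK293 cells in medium with 1% charcoal/dextran-treated FBS were exposed to compounds for 16 h at 37 C. Beta-lactamase activity was read with CCF4 substrate (405 nm excitation, 460/530 nm emission).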
Sequence of Peroxisome proliferator-activated receptor gamma (Homo sapiens) (P37231 whole entry, looked up): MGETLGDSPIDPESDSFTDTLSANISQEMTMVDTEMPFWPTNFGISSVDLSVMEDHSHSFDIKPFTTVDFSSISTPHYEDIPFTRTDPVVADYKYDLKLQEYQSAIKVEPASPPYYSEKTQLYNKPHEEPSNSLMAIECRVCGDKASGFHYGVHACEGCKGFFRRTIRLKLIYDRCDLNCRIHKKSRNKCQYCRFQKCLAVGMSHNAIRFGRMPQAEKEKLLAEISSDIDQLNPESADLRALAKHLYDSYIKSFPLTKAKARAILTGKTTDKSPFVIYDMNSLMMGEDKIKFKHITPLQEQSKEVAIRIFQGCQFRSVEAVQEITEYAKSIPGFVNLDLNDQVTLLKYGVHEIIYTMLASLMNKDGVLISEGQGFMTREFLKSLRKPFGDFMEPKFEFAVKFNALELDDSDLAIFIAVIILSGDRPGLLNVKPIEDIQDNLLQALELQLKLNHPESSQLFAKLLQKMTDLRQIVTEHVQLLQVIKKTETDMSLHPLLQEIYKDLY

Assay [19] is described as follows: Cell Viability - LYMP2-021 (AID 974).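 Also: compound exposure lasts 24 hours at 37 °C; % is scaled to controls: 0 for no effect and ±100 for the full control effect; nearly all actives have a fitted effect of over 55% in size.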 Conditions: LYMP2-021 lymphoblastoid cells viability; series mostly up to 92.2 µM. A digest of the protocol:
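Human lymphoblastoid LYMP2-021 cells, 2500/well in complete medium, treated 24 hours at 37 C. Intracellular ATP by CellTiter-Glo luminescence (30 min, RT); AC50 from Hill fits of concentration-response.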

Assay [20] addresses Nuclear receptor subfamily 1 group I member 2 (Rattus norvegicus) (UniProt Q9R1A7). The experiment in a line: qHTS assay for small molecule activators of the rat pregnane X receptor (rPXR) signaling pathway (AID 651751; call rule not given here; also: 0% is about no effect). Conditions: rPXR reporter cells, luciferase (One-Glo), 24 h.

Where “and” joins values, the source holds several entries; their conditions need not be identical. Identical values can stand only once. Unmarked numbers belong to inactive results. Records with an inconclusive call do not appear. Calls of active or inactive are those of the source. Unless noted, calls follow the shape of the dose curve; as a rule, active = well fitted curve in the direction sought with a large enough effect; inconclusive = small, poorly fitted or top-dose-only effect, or another doubt; inactive = no such curve, though single readings can be large; an effect the other way counts as inactive or inconclusive.

Sequence of Glucocorticoid receptor (Homo sapiens) (P04150 whole entry, looked up): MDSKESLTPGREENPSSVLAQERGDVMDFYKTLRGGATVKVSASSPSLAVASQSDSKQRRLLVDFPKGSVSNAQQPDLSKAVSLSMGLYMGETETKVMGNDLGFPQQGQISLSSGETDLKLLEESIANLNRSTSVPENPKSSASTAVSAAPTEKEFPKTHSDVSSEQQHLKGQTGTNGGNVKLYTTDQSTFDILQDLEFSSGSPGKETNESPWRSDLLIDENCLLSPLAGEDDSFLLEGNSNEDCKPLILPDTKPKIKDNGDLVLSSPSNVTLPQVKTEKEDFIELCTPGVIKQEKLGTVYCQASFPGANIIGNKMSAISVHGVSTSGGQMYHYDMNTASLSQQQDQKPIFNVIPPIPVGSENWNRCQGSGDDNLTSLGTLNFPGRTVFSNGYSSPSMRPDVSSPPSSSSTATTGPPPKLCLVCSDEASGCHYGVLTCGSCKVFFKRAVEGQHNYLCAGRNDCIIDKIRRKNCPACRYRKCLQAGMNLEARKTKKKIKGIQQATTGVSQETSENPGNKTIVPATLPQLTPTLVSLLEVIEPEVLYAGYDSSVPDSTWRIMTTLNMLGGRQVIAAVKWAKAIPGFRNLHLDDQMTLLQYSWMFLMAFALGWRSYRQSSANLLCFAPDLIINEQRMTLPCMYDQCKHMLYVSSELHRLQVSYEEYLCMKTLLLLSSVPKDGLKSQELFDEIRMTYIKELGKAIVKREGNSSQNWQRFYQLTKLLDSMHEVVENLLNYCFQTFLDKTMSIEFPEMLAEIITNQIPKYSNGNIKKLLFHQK
Sequence of Nuclear receptor subfamily 1 group I member 2 (Rattus norvegicus) (Q9R1A7 whole entry, looked up): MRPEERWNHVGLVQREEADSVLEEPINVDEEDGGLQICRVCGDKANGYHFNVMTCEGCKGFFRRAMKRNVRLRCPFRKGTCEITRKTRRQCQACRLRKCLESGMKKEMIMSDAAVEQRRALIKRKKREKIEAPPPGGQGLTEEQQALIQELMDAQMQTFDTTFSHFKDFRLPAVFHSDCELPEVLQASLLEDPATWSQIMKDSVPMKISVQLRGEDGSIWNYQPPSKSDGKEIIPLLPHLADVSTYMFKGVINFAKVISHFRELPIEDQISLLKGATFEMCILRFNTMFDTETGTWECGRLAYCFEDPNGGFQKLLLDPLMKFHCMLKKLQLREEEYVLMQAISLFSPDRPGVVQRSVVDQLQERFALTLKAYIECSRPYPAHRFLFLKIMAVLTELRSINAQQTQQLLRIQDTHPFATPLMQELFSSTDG
Sequence of Vitamin D3 receptor (Homo sapiens) (P11473 whole entry, looked up): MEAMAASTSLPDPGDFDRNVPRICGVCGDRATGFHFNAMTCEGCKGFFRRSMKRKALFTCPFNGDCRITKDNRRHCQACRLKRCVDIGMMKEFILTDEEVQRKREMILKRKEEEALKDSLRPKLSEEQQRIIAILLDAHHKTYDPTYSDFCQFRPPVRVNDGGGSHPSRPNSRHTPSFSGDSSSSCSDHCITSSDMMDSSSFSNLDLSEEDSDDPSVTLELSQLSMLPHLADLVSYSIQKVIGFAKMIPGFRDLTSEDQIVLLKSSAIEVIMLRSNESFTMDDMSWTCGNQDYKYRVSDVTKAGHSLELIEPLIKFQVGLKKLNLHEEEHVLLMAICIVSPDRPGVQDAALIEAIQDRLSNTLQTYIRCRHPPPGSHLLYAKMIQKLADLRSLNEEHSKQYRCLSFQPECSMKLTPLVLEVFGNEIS

On to `Cc1ccc(OP(=O)(Oc2ccc(C)cc2)Oc2ccc(C)cc2)cc1`, for which the Potency was greater than 92 µM in assay [1] and 13.3 µM (active) in [14]. Moreover, the Potency result in [2], in [4], in assay [6], in assay [7], in assay [8] and in [9] was “inactive” each time. Also, the Potency entry in assay [10] was “inactive”. Moreover, the outcome in [3] and in [12] was inactive. Also, the caspase-3 activation in [5] is 1.7%. Besides, the activation in assay [11] was -0.0057% and -10.3%; in [13], -1% and 2.01%.

With `Cc1cc(-c2ccc(N)c(C)c2)ccc1N`, the Potency in assay [1] was greater than 92 µM. For the same molecule, the molecule was called inactive in [3], in assay [18] and in [12]. In addition, the Potency result in [4], in [15], in assay [16], in [17], in [7] and in [9] was “inactive” in each case. Also, the Potency result in assay [10] is “inactive”. For the same molecule, in assay [5], the caspase-3 activation is 1%.

As for `CN(C)c1ccc(N(C)C)cc1`, the results for the Potency in assay [1] and in [15] were greater than 92 µM and 50.1 µM (active), respectively. For the same molecule, the Potency entry in [4] and in [16] was “inactive” each time. Besides, the activation in [11] was 1.15%; in assay [13], 0.946%. Moreover, the result in assay [18] was inactive.

`C/C=C/C=O`: the Potency in [1] is greater than 92 µM. The Potency result in assay [2], in assay [15], in [16], in assay [6], in [7] and in assay [19] was “inactive” throughout. Moreover, in assay [8], the Potency result is “inactive”. The molecule was called inactive in assay [3], in [18] and in assay [12]. Further, the caspase-3 activation in [5] is 0.559%. The results for the activation in assay [11] and in assay [13] were 3.01% and 0.438%, respectively. Moreover, in assay [20], the max response was 18.2%.

With `O=[N+]([O-])c1cc(Cl)c(Cl)c(Cl)c1`, the Potency entry in [4], in assay [15], in assay [6], in assay [17], in assay [19] and in assay [8] was “inactive” each time. Also, the Potency entry in assay [9], in assay [10] and in assay [14] was “inactive” throughout. In addition, the result in [18] and in assay [12] was inactive. Moreover, the activation in [13] is -1.89%. In [20], the max response is -3.17%.

In the case of `c1ccoc1`, the molecule was classed as inactive in assay [3], in assay [18] and in assay [12]. Further, the Potency result in assay [4], in assay [15], in [16], in [6], in assay [7] and in assay [19] was “inactive” throughout. Also, the Potency entry in assay [8] and in [14] was “inactive” in each case. Further, the values for the activation in assay [11] and in assay [13] were -5.47% and 0.149%, respectively. Besides, the max response in [20] is 3.47%.

In the case of `O=C(Cl)c1ccccc1F`, in assay [1], the Potency was greater than 92 µM. Further, the molecule was classed as inactive in [3], in [18] and in [12]. Moreover, the Potency result in [4], in [15], in [6], in [17], in [19] and in assay [8] was “inactive” each time. The Potency result in assay [9] was “inactive”. Further, the caspase-3 activation in assay [5] is 2.05%. Further, the max response in [20] is 4.78%.

As for `CN(C)C(=O)Nc1cccc(C(F)(F)F)c1`, the Potency in assay [1] was greater than 92 µM. The Potency result in [2], in assay [4], in [15], in assay [6], in assay [17] and in assay [7] was “inactive” each time. Besides, the Potency entry in assay [19], in [9] and in assay [14] was “inactive” in each case. The molecule was called inactive in [3] and in assay [18]. The activation in assay [13] was 0.0409% and 1.96%. The max response in [20] is 16.9% and 5.91%.

For the molecule `N#CC(Cl)(Cl)Cl`, the Potency in [1] was greater than 92 µM. Besides, the Potency result in assay [2], in assay [4], in assay [15], in [16], in [6] and in [17] was “inactive” throughout. Moreover, the Potency result in assay [7], in assay [19], in assay [9], in assay [10] and in assay [14] was “inactive” each time. The result in [3] and in assay [18] was inactive. The activation in assay [11] was 5.98%; in [13], -0.633%. For the same molecule, the max response in assay [20] was 3.31%.

Regarding `Cc1ccc(N)c(C)c1`, in [1], the Potency is greater than 92 µM. Besides, the Potency result in assay [2], in [4], in assay [15], in assay [16], in assay [6] and in assay [7] was “inactive” each time. The Potency result in assay [19], in assay [8], in [9], in assay [10] and in [14] was “inactive” each time. Moreover, the molecule was classed as inactive in assay [3] and in assay [18]. In addition, the caspase-3 activation in assay [5] was 1.21%. The activation in assay [11] was -0.661%. Further, the max response in [20] is -0.287%.
